Molecules are shown by their SMILES. The campaign covered roughly 69,000 compounds. About 8,600 (12%) showed an effect of 50% or more. The sample holds strong results, similar compounds and a random draw of the others, so the mix is not that of the screen.

The subject of this assay is Plasmodium berghei. Kind of assay: Screen against P. berghei liver stage (PbLuc), transformed with Luciferase, at 10uM. The class given is functional, HepG2. As to conditions: tested at 10 uM.
Turning to `Oc1cc(CNCCN2CCCCC2)nc2c(F)cccc12`, the INHIBITION worked out at 13.7%.

Regarding `COc1ccccc1Oc1ncccc1CNC(=O)C(C)N1CCCC1` (stereo not given), the INHIBITION is listed as 21.7%.

For `Cc1cccc(NC(=O)N2CCC(CO)(Nc3ccccc3)CC2)c1`, the INHIBITION is on record as -15.96%.

As for `COC(=O)CNC(=O)c1nc(-c2ccccc2OC)c2cnccn12`, the INHIBITION was 54.9%.

`CS(=O)(=O)N[C@@H]1CN(Cc2ccc3ccccc3c2)C[C@H]1O`: the INHIBITION was -6.88%.

`Cc1ccc(CN2CCc3c(COCC4CC4)nn(C)c3C2)s1`: the INHIBITION was determined as 59.3%.

As for `O=C1CCCN1CCCC(=O)N1CCCC(Cc2cccnc2)C1` (stereo not given), the INHIBITION is recorded as 41.2%.

Turning to `Cc1cc2c(=O)n3c(nc2s1)CCN(Cc1cncn1C)CC3`, the INHIBITION stood at 5.11%.

Regarding `CC(C)Nc1cccc(CNC(=O)N2CCC(N3CC=CC3)C2)c1` (stereo not given), the INHIBITION is given as 19.4%.

For the compound `c1ccc(O[C@H]2CC[C@H]3[C@H]2OCCN3Cc2nccs2)nc1`, the INHIBITION is on record as 6.8%.

In the case of `COc1cc2cc(C(=O)NCCC(=O)O)n(C)c2c(OC)c1OC`, the INHIBITION turned out to be 11%.

On to `CCCc1nc(N(C)CCN2CCCCCC2)c2cnn(C)c2n1`, for which the INHIBITION is given as 53%.

In the case of `NC(=O)N1CCCC(C(=O)N2CCN(c3nsc4ccccc34)CC2)C1` (stereo not given), the INHIBITION was 35.8%.

For `Cc1ccc(CN2CCC3(CC2)CCN(Cc2ccoc2)CC3)cc1`, the INHIBITION is listed as -34.6%.

For the compound `CC(=O)N1CCCCCC1C1CCN(Cc2nc(C(C)C)no2)CC1` (stereo not given), the INHIBITION is on record as 8.11%.

With `O=S(=O)(c1ccccc1)N1CCC[C@]2(C[C@H](OCC3CC3)CO2)C1`, the INHIBITION is 19.4%.

Regarding `Cn1nc(C(=O)N2CCC(Oc3ccc(C#N)cn3)CC2)ccc1=O`, the INHIBITION is listed as 25.8%.

As for `O=C(NCCn1nc2ccccn2c1=O)c1scnc1Cl`, the INHIBITION was 17.02%.

Regarding `CN(C)[C@H]1CCCCN(C(=O)c2cccc(-c3cccc(F)c3)c2)C1`, the INHIBITION is given as 60.4%.

For the compound `Cc1cc2nc(C(C)C)cc(NC(C)c3nncn3C3CCCC3)n2n1` (stereo not given), the INHIBITION was found to be 51.2%.

Take `Cc1nc2cc(=O)[nH]n2c(C)c1CC(=O)NCCCc1ccccc1`: the INHIBITION amounted to -4.3%.

`CCC(CC)C(O)CNC(=O)Nc1cc(C)nn1C` (stereo not given): the INHIBITION amounted to 11.6%.

In the case of `CC(C)n1ccnc1CN1CCCN(C(=O)c2cnn(C)c2)CC1`, the INHIBITION amounted to 10.9165%.

As to `Cc1cc(C)c(CNC(=O)NC2COc3ccccc3C2)c(=O)[nH]1` (stereo not given), the INHIBITION was 10.6%.

In the case of `Cc1nn(C)c(N2CCOCC2)c1CNCc1ccc(CO)c(F)c1`, the INHIBITION stood at -35.7%.

For `O=S(=O)(c1c(F)cccc1F)N1CCC(Cn2cccn2)CC1`, the INHIBITION was determined as 36.3%.

For `CC(C)NC(=O)Nc1nc2c(s1)CN(C(=O)NCc1cccs1)CC2`, the INHIBITION came to 46.4%.

Regarding `CC[C@@H](C)[C@H](NC(=O)CCn1cc(C(C)=O)c2ccccc21)C(=O)O`, the INHIBITION worked out at -27%.

`Cc1cc(C)nc(N2CCC(C(=O)Nc3ncc[nH]3)CC2)n1`: the INHIBITION is 47.9%.

On to `CC(C)Nc1nc(N2CCCC2)nc2c1CN(C)CC2`, for which the INHIBITION stood at 22.4%.

`CSCc1noc(CNC(=O)C2CCN(C(=O)C3CC3)CC2)n1`: the INHIBITION is reported as 23%.

In the case of `Cc1nc(CN2CCN(C(=O)NC(C)c3cccnc3)CC2)cs1` (stereo not given), the INHIBITION was found to be 41.5%.

For `O=C(CC1CC1)N1CC[C@H]2[C@@H]1CCC(=O)N2c1cccnc1`, the INHIBITION worked out at 58.6%.

As for `Cc1sc2nc(CCN)nc(N3CCC(N4CCCC4)CC3)c2c1C`, the INHIBITION was 39.6%.

`CS(=O)(=O)N1CCN(Cc2ccc(F)cc2Br)CC1`: the INHIBITION amounted to 35.4%.

`Cc1ccoc1C(=O)N1CCO[C@H]2[C@H](OCCN(C)C)CC[C@@H]21`: the INHIBITION is 22.4%.

In the case of `Clc1ccc(C2(NCc3noc(C4CC4)n3)CCC2)cc1`, the INHIBITION turned out to be 8.18%.

Regarding `CC(=O)N1[C@H](CN(C)C)C[C@@H]2CN(C(=O)c3ccno3)CC[C@@H]21`, the INHIBITION is reported as 17.4%.

Regarding `CC1(c2nccs2)CCN(C(=O)CC2CCOCC2)CC1`, the INHIBITION is given as -1.25%.

For `CN1CCCC[C@@H]2[C@H]1[C@@H](c1ccccc1)CCN2C(=O)c1ccccn1`, the INHIBITION amounted to 20.8%.

`Cc1cc(-c2cnc(C3CC3)nc2CN(C)C(=O)c2ccccn2)on1`: the INHIBITION is on record as -25%.

As for `CCOc1cncc(N2CCN(c3ccccc3F)CC2)n1`, the INHIBITION is 3.77%.

Consider `Cc1nc(C(C)C)sc1C(C)N(C)C(=O)c1ccc(=O)n(C)c1` (stereo not given), for which the INHIBITION came out at 16.1%.

As to `CC(Cn1ccnc1)NC(=O)NCCc1ccc(Cl)s1` (stereo not given), the INHIBITION is given as -5.25%.

Consider `CC/N=c1\nc(NCC)nc2n1C(O)(Nc1cc(Cl)ccc1Cl)CS2` (stereo not given), for which the INHIBITION is given as 56%.

Take `CCN(CC)S(=O)(=O)N1C[C@@H](c2ccccc2)[C@H]2[C@H]1CCCCCN2C`: the INHIBITION is recorded as 51.7%.

With `O=C1NCCN1C1CCN(CCOc2ccccc2F)CC1`, the INHIBITION was 63.85%.

`Cc1nc(CN2CCOCC3(CCN(c4ncccn4)CC3)C2)cs1`: the INHIBITION is given as 27.6%.

As to `CN1CCCC1c1nnc2n1CCN(S(=O)(=O)c1ccccc1Cl)CC2` (stereo not given), the INHIBITION is on record as -12.252%.

For `CCCn1nc2c(cc1=O)CN(Cc1nc(-c3ccco3)no1)CC2`, the INHIBITION was 20.8%.

For the compound `CCc1ccc(NC(=O)N2C[C@@H]3C[C@H](C(=O)NC4CCC4)[C@H](C2)O3)cc1`, the INHIBITION is -50%.

On to `Cc1cccc(-n2cnc(Cl)c2C(=O)O)c1`, for which the INHIBITION was 8.08%.

Turning to `Cc1nnc([C@]23COC[C@H]2CN(Cc2nccs2)C3)o1`, the INHIBITION was found to be 9.79%.

With `Cc1ncc(C(=O)NCCNc2ccncc2)s1`, the INHIBITION worked out at -21.3%.

Turning to `CCOCC1CN(C(=O)Cc2ccccn2)Cc2cn(C)nc21` (stereo not given), the INHIBITION worked out at 51.2%.

The record behind these values is ChEMBL document CHEMBL4513216, “Probing the Open Global Health Chemical Diversity Library for Multistage-Active Starting Points for Next-Generation Antimalarials” (ACS Infect Dis, 2020).
